target: Solute carrier family 2, facilitated glucose transporter member 1 (Homo sapiens) (UniProt P11166); test: ST_JUDE_LEISH: Cytotoxicity at 2uM final concentration against transgenic Leishmania Mexicana promastigotes LmGLUT1 that are glucose transport deficient and complemented with the human glucose transporter GLUT1. Activity is measured by DNA content using SYBR green in vitro; type: functional
Sequence (P11166 whole entry): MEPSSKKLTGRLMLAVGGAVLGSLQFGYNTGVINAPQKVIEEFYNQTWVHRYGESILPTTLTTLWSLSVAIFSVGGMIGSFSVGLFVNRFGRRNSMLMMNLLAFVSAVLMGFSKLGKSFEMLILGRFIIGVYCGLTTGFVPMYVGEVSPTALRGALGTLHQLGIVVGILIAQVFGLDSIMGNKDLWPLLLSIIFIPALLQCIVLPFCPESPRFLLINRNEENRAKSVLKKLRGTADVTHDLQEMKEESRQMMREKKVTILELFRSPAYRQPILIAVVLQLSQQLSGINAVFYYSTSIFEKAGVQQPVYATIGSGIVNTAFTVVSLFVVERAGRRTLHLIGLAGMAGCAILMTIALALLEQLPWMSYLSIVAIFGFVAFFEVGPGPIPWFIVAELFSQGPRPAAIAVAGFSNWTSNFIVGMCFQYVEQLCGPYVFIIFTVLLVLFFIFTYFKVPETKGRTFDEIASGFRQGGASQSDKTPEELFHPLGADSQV

Row | SMILES | inhibition
1 | CC(C)(CNCc1ccc(Cl)c(Cl)c1)c1nc(-c2ccc(Cl)c(O)c2)c(-c2ccncc2)[nH]1 | 0.8%
2 | CNC(=O)c1ccccc1Nc1nc(Nc2ccc(N3CCN(C)CC3)nc2)ncc1C | 12%
3 | COc1ccc2nccc([C@@H](O)CN3CCC(NCCOc4c(C)cccc4F)CC3)c2c1 | 5.89%
4 | CCn1c(-c2nonc2N)nc2c(-c3ccccc3)ncc(OCCCNCCCN3CCOCC3)c21 | 2.58%
5 | COc1ccc2nccc([C@@H](O)CN3CCC(NC(=O)c4cc5ccccc5[nH]4)CC3)c2c1 | 36%
6 | CCCCCC(C)N/C(=N/c1ccccc1Br)Nc1ccc([N+](=O)[O-])cc1O (stereo not given) | 1.52%
7 | Cc1ccc(Oc2c(-c3ccccc3CN3CCCC3CN(C)C)cnn(C)c2=O)cn1 (stereo not given) | 6.33%
8 | Nc1ncc(-c2ccc(S(=O)(=O)Nc3ccc(C(=O)N[C@@H](CCC(=O)O)C(=O)O)cc3)cc2)c(=O)[nH]1 | 4.56%
9 | FC(F)(F)c1cccc(N=C(S)NN=Cc2ccccn2)c1 | -0.57%
10 | O=C(/C=C/c1cccc(C(F)(F)F)c1)NCCCCCN1CCC(c2c[nH]c3ccccc23)CC1 | 4.06%
11 | CCC(CC)(Cc1ccccc1)NC(=O)[C@H](CC(C)C)Nc1ccc(C#N)c2ccccc12 | 13.3%
12 | O=C(Nc1ccc(C(F)(F)F)cc1)c1ccc(S(=O)(=O)NC2CCCN(CC3CCCCC3)C2)cc1 (stereo not given) | 6.6%
13 | COc1cncc(/C=C/c2cncc(C(=O)NCCc3ccc(Cl)cc3Cl)c2)c1 | 4.53%
14 | COc1cc(CNCCCNc2nc(=O)c3sccc3[nH]2)c2[nH]cc(Cl)c2c1 | 92.7%
15 | OC(CNCc1cccc(Oc2ccc(Cl)cc2)c1)c1cc(C(F)(F)F)cc(C(F)(F)F)c1 (stereo not given) | 0.85%
16 | NC(=O)c1cccc(C(=O)Nc2ccc(-c3cccc(-c4nc5cc(C(F)(F)F)ccc5[nH]4)c3)cc2)c1 | 0.39%
17 | Cc1[nH]c(CNCCCNc2cc(=O)c3ccccc3[nH]2)c(Br)c1Br | 0.62%
18 | C=CCOc1ccc(Cc2cnc(N)nc2N)cc1CCC | 3.94%
19 | CCCCCNC(=N)c1ccc(OCCCCCOc2ccc(C(=N)NCCCCC)cc2)cc1 | 19.6%
20 | COC(=O)c1ccc2c(c1)nc(Nc1cccc(F)c1)n2CC(O)c1ccccn1 (stereo not given) | 4.12%

Row | SMILES | inhibition
21 | Nc1c(Cl)cc(C(O)CNCCCCCOCCCc2ccc3ncccc3c2)cc1Cl (stereo not given) | 5.88%
22 | Cc1ccc(Cn2cnc(N3CC(C)NC(C)C3)cc2=O)cc1NC(=O)Nc1ccc(-c2ccccc2)cc1 (stereo not given) | -0.2%
23 | NCCC(=O)Nc1ccc(-c2cnc3[nH]cc(-c4ccc(C(=O)O)cc4)c3c2)cn1 | 1.05%
24 | Cc1cc(-c2ccc3c(c2)CCN(CCCOc2ccc4c(c2)CCN4C(=O)/C=C/c2ccccc2Cl)CC3)no1 | 5.8%
25 | O=C(Nc1ccc(C(=O)N2CCN(CCN3CCN(c4cccc(C(F)(F)F)c4)CC3)CC2)cc1)c1ccc(C(F)(F)F)cc1 | 2.54%
26 | CCCCOP(=O)(COc1ccc(CCN(CC(O)COc2cccc3[nH]c4ccccc4c23)CC(O)COc2cccc3[nH]c4ccccc4c23)cc1)C1CCCCC1 (stereo not given) | 3.64%
27 | Cc1cc(F)ccc1N(c1nc(-c2cc(Cl)ccc2Cl)cs1)C1CCNC1 (stereo not given) | 8.82%
28 | CC(C)CNCc1cccc(-c2ccc(CNc3ccc4ncccc4c3)cc2)c1 | 1.45%
29 | CCCCC(N)COc1cccc2c(-c3ccncc3)c(-c3cccc(NC(=O)Nc4ccccc4)c3)nn12 (stereo not given) | 3.39%
30 | CCCn1c(Sc2ccc(C#N)c([N+](=O)[O-])c2)nnc1-c1cc(OC)cc(OC)c1 | 0.5%
31 | CN(C)c1ccc(-c2cscc2C(=O)NC2CCCN(Cc3cccnc3)C2)cc1 (stereo not given) | -0.4%
32 | O=C(Nc1cccc(-c2ccc(-c3nc4cc(F)ccc4[nH]3)cc2)c1)c1ccncc1 | 4.46%
33 | CCN(CC)CCCC(C)Nc1ccnc2[nH]c3ccccc3c12 (stereo not given) | 6.4%
34 | CN(C)CCOc1cc(NC(=O)c2ccc(-c3ccc(Cl)cc3Cl)cc2)ccc1-c1ccccc1 | 0.11%
35 | Cc1cnc(C(=O)Nc2ccc3c(c2)CCCN(Cc2c[nH]c4cnccc24)C3)cn1 | 11.1%
36 | COc1ccc(CN2CCCN(Cc3cccc(NC(=O)c4ccc(-c5ccccc5)cc4)c3)CC2)cc1 | -0.75%
37 | COc1ccc(Cl)cc1NC(=O)CN(C)C(=O)c1cnn(-c2ccccc2)n1 | 1.85%
38 | OC(CN1c2ccccc2Sc2ccccc21)CN(C1CCCCC1)C1CCCCC1 (stereo not given) | 6.08%
39 | COc1ccc2nc(-c3cc(-c4ccc(NC(=O)CN5CCOCC5)cc4)cnc3N)[nH]c2c1 | 17.5%
40 | Cc1ccnc(NC(=O)c2cc(-c3cccc([N+](=O)[O-])c3)nc3onc(C)c23)c1 | 6.8%

target: Hexose transporter 1 (Plasmodium falciparum) (UniProt O97467); test: ST_JUDE_LEISH: Cytotoxicity at 2uM final concentration against transgenic Leishmania Mexicana promastigotes LmPfHT that are glucose transport deficient and complemented with the Plasmodium falciparum hexose transporter. Activity is measured by DNA content using SYBR green in vitro; type: functional

Row | SMILES | inhibition
41 | CC(C)(CNCc1ccc(Cl)c(Cl)c1)c1nc(-c2ccc(Cl)c(O)c2)c(-c2ccncc2)[nH]1 | 3.02%
42 | CNC(=O)c1ccccc1Nc1nc(Nc2ccc(N3CCN(C)CC3)nc2)ncc1C | 11.3%
43 | COc1ccc2nccc([C@@H](O)CN3CCC(NCCOc4c(C)cccc4F)CC3)c2c1 | 3.49%
44 | CCn1c(-c2nonc2N)nc2c(-c3ccccc3)ncc(OCCCNCCCN3CCOCC3)c21 | 1.32%
45 | COc1ccc2nccc([C@@H](O)CN3CCC(NC(=O)c4cc5ccccc5[nH]4)CC3)c2c1 | 55.7%
46 | CCCCCC(C)N/C(=N/c1ccccc1Br)Nc1ccc([N+](=O)[O-])cc1O (stereo not given) | 1.7%
47 | Cc1ccc(Oc2c(-c3ccccc3CN3CCCC3CN(C)C)cnn(C)c2=O)cn1 (stereo not given) | 4.63%
48 | Nc1ncc(-c2ccc(S(=O)(=O)Nc3ccc(C(=O)N[C@@H](CCC(=O)O)C(=O)O)cc3)cc2)c(=O)[nH]1 | 4.19%
49 | FC(F)(F)c1cccc(N=C(S)NN=Cc2ccccn2)c1 | 4.7%
50 | O=C(/C=C/c1cccc(C(F)(F)F)c1)NCCCCCN1CCC(c2c[nH]c3ccccc23)CC1 | 3.58%
51 | CCC(CC)(Cc1ccccc1)NC(=O)[C@H](CC(C)C)Nc1ccc(C#N)c2ccccc12 | 10.4%
52 | O=C(Nc1ccc(C(F)(F)F)cc1)c1ccc(S(=O)(=O)NC2CCCN(CC3CCCCC3)C2)cc1 (stereo not given) | 4.53%
53 | COc1cncc(/C=C/c2cncc(C(=O)NCCc3ccc(Cl)cc3Cl)c2)c1 | 5.13%
54 | COc1cc(CNCCCNc2nc(=O)c3sccc3[nH]2)c2[nH]cc(Cl)c2c1 | 96.7%
55 | OC(CNCc1cccc(Oc2ccc(Cl)cc2)c1)c1cc(C(F)(F)F)cc(C(F)(F)F)c1 (stereo not given) | -0.5%
56 | NC(=O)c1cccc(C(=O)Nc2ccc(-c3cccc(-c4nc5cc(C(F)(F)F)ccc5[nH]4)c3)cc2)c1 | -0.82%
57 | Cc1[nH]c(CNCCCNc2cc(=O)c3ccccc3[nH]2)c(Br)c1Br | 1.85%
58 | C=CCOc1ccc(Cc2cnc(N)nc2N)cc1CCC | 4.62%
59 | CCCCCNC(=N)c1ccc(OCCCCCOc2ccc(C(=N)NCCCCC)cc2)cc1 | 25.9%
60 | COC(=O)c1ccc2c(c1)nc(Nc1cccc(F)c1)n2CC(O)c1ccccn1 (stereo not given) | 3.8%

Row | SMILES | inhibition
61 | Nc1c(Cl)cc(C(O)CNCCCCCOCCCc2ccc3ncccc3c2)cc1Cl (stereo not given) | 5.02%
62 | Cc1ccc(Cn2cnc(N3CC(C)NC(C)C3)cc2=O)cc1NC(=O)Nc1ccc(-c2ccccc2)cc1 (stereo not given) | -0.46%
63 | NCCC(=O)Nc1ccc(-c2cnc3[nH]cc(-c4ccc(C(=O)O)cc4)c3c2)cn1 | 1.74%
64 | Cc1cc(-c2ccc3c(c2)CCN(CCCOc2ccc4c(c2)CCN4C(=O)/C=C/c2ccccc2Cl)CC3)no1 | 12%
65 | O=C(Nc1ccc(C(=O)N2CCN(CCN3CCN(c4cccc(C(F)(F)F)c4)CC3)CC2)cc1)c1ccc(C(F)(F)F)cc1 | 2.63%
66 | CCCCOP(=O)(COc1ccc(CCN(CC(O)COc2cccc3[nH]c4ccccc4c23)CC(O)COc2cccc3[nH]c4ccccc4c23)cc1)C1CCCCC1 (stereo not given) | 0.57%
67 | Cc1cc(F)ccc1N(c1nc(-c2cc(Cl)ccc2Cl)cs1)C1CCNC1 (stereo not given) | 7.41%
68 | CC(C)CNCc1cccc(-c2ccc(CNc3ccc4ncccc4c3)cc2)c1 | 1.19%
69 | CCCCC(N)COc1cccc2c(-c3ccncc3)c(-c3cccc(NC(=O)Nc4ccccc4)c3)nn12 (stereo not given) | 2.13%
70 | CCCn1c(Sc2ccc(C#N)c([N+](=O)[O-])c2)nnc1-c1cc(OC)cc(OC)c1 | 4.36%
71 | CN(C)c1ccc(-c2cscc2C(=O)NC2CCCN(Cc3cccnc3)C2)cc1 (stereo not given) | -0.27%
72 | O=C(Nc1cccc(-c2ccc(-c3nc4cc(F)ccc4[nH]3)cc2)c1)c1ccncc1 | 2.3%
73 | CCN(CC)CCCC(C)Nc1ccnc2[nH]c3ccccc3c12 (stereo not given) | 6.62%
74 | CN(C)CCOc1cc(NC(=O)c2ccc(-c3ccc(Cl)cc3Cl)cc2)ccc1-c1ccccc1 | 0.95%
75 | Cc1cnc(C(=O)Nc2ccc3c(c2)CCCN(Cc2c[nH]c4cnccc24)C3)cn1 | 11.4%
76 | COc1ccc(CN2CCCN(Cc3cccc(NC(=O)c4ccc(-c5ccccc5)cc4)c3)CC2)cc1 | -1.14%
77 | COc1ccc(Cl)cc1NC(=O)CN(C)C(=O)c1cnn(-c2ccccc2)n1 | -0.34%
78 | OC(CN1c2ccccc2Sc2ccccc21)CN(C1CCCCC1)C1CCCCC1 (stereo not given) | 6.38%
79 | COc1ccc2nc(-c3cc(-c4ccc(NC(=O)CN5CCOCC5)cc4)cnc3N)[nH]c2c1 | 44.4%
80 | Cc1ccnc(NC(=O)c2cc(-c3cccc([N+](=O)[O-])c3)nc3onc(C)c23)c1 | 7.59%
